Experimental data: ChEMBL document CHEMBL3988442, “University of Dundee, Small-Polar-MMV Screening Library” (2021)
Out of some 38,000 compounds screened, about 1,200 (3.2%) showed an effect of 50% or more. The median lay at about -58%. The list comes from a sample in which strong results are over-represented; it also holds similar structures and randomly drawn compounds.

tested on: Plasmodium falciparum; experiment: Calibr Malaria Delayed Death Assay SOP; type: functional, organism-based; parameters: scale not given: in the data most compounds retested in dose-response had high values; details: concentration 4.99e-06 (unit not given; other assays of the set use mol/L)

Compound	Percent Effect [%]
CC/N=c1\nc(NCC)nc2n1C(O)(Nc1cc(Cl)ccc1Cl)CS2 (centres undefined)	-3.589
Cc1ccc(C(C(=O)NCCN2CCC(CO)CC2)N(C)C)cc1 (centres undefined)	-10.34
Cc1ccccc1C(C(=O)NCCN1CCC(CO)CC1)N(C)C (centres undefined)	-106.7
O=C(c1cccnc1SC/C=C/c1ccccc1)N1CCOCC(O)C1 (centres undefined)	53.57
Cc1nc2c(c(NCC(O)C(F)(F)F)n1)CCNCC2 (centres undefined)	-130.8
COC[C@@H]1CCC[C@@]12CN(C(=O)N1CCCC1)CCO2	-140.1
COc1ccc(CCN)cc1-c1ccc(O)cc1	84.96
CC(C)COC(=O)N1[C@@H](c2ccco2)[C@@H](CO)C[C@]12CCCCNC2=O	-86.33
CN1CCN(Cc2ccc(Cl)cc2)CC1C(=O)O (centres undefined)	-101.8
O=C(Cn1nc(Br)nc1Br)N1CCCCC1	-129.7
Cc1ncnc(N2CCCN(c3nc4ccccc4s3)CC2)c1C	-444.8
O=C(c1cccc(Cl)c1Cl)N1CCN(CC(O)Cn2cccn2)CC1 (centres undefined)	-16.31
Cc1cc(NCCNc2cccnc2)nc(-c2ccccc2O)n1	-179.2
COc1cc(C)sc1C(=O)NCCC(=O)N(C)c1ccccc1	32.05
Cc1cccc(CN2CC3(CCN(Cc4ccco4)CC3)OCC2=O)n1.O=C(O)C(F)(F)F.O=C(O)C(F)(F)F	-46.8
O=c1n(CCNCc2ccc3ccccc3c2)nc2ccccn12	-86.86
CCC(CNC(=O)c1ccccc1Br)N1CCc2ccccc2C1 (centres undefined)	39.24
CCOC(=O)COc1nc(CC(C)C)c2c(c1C#N)CCC2	-73.52
CS(=O)(=O)CCCN(CCCO)C1CCc2ccccc21 (centres undefined)	-127.8
Cc1nc(N2CCN(C)CC2)ncc1C(=O)N1CCCCCC1	-28.58
Cc1cccc(-n2ncc3c(=O)n(CCN4CCCCC4)cnc32)c1C	-32.3
O=C(O)C(F)(F)F.O=C1[C@H]2CN(S(=O)(=O)C3CC3)C[C@H]2CN1Cc1cccnc1	-0.2941
O=C(NCCN1CCCCC1)C(c1ccccc1)N1CCCC1 (centres undefined)	79.97
CC[C@@H]1N(Cc2nccs2)CCC[C@]12CCC(=O)N2CCOC.O=C(O)C(F)(F)F	-51.09

Compound	Percent Effect [%]
COc1ncc(C(=O)NCc2ccc(Br)cc2)cn1	-41.11
COc1cc(C)sc1C(=O)NCCNc1ccccc1	14.03
Clc1ccc(CN2CCC(C3CCN(Cc4cccnc4)CC3)C2)cc1 (centres undefined)	62.84
CC(C)c1nn(C)c(N(C)C)c1CNCC(O)c1ccccc1 (centres undefined)	-60.19
CC(C)CNC(=O)c1cn(C)c(=O)c2ccccc12	-112.9
N#Cc1ccc(NCCCN2C(=O)COc3ccccc32)nc1	-38.04
CC(=O)Nc1nc2c(s1)C1(CCCC1)Nc1ccccc1S2	-91.88
CN(C)CCN1CCOCC12CCN(C(=O)C1CC1)CC2.O=C(O)C(F)(F)F.O=C(O)C(F)(F)F	-16.92
N#Cc1c(Cl)nsc1NCCCN1C(=O)COc2ccccc21	55.67
CN1CCN(S(=O)(=O)c2cccc(F)c2)c2cnccc21	11.1
O=C(c1cccnc1SCc1ccccc1)N1CCOCC1	-36.51
O=C(O)C(F)(F)F.O=C(O)C(F)(F)F.O=C(O)C(F)(F)F.c1ccc(CN2C[C@@H]3COC[C@]3(COCc3ccncc3)C2)nc1	-55.25
Cc1ncc(CN(C)CCO)c2cc(C(=O)c3ccc(Br)cc3)oc12.Cl	47.82
CN(Cc1ccsc1)c1nc(-c2ccccn2)nc2c1CCNCC2	79.12
Cc1ccc(NC2CCN(C(=O)COc3ccccc3)CC2)nn1	-125.7
OC(CNc1ncnc2c1CCNCC2)C(F)(F)F (centres undefined)	-185.3
OC1=C2C(=Nc3n[nH]c(O)c3C2c2ccccc2Cl)CCC1 (centres undefined)	-169.8
COCCNC(=O)[C@@H]1CCO[C@@H]2CCN(Cc3cnn(C)c3)C[C@@H]21	-0.06334
CCOCc1ccc(CNC2=NCCCN2)cc1.I	55.49
Cc1cccc(CN(Cc2ccccc2)Cc2nccs2)n1	-42.32
CCCn1ncc(CN(Cc2ccsc2)Cc2ccco2)c1C	-133.4
Cc1cccc(C)c1OCCCN1CCN(CC2CCCO2)CC1 (centres undefined)	11.15
COCCN1CCCC2(CCN(Cc3nnc(C4CC4)o3)C2)C1=O (centres undefined)	-62.36
COc1cccc(CN2C[C@@H]3COC[C@]3(COc3cccnc3)C2)c1.O=C(O)C(F)(F)F.O=C(O)C(F)(F)F	12.68

Compound	Percent Effect [%]
Cc1cc2n(n1)CC(CNC1CCN(Cc3ccncc3)CC1)CN2 (centres undefined)	-3.89
CCC(CNC(=O)c1cncc(Br)c1)N1CCc2ccccc2C1 (centres undefined)	65.67
COc1ncccc1CNCc1c(C(C)C)nn(C)c1N(C)C	6.61
CNC(C)Cc1ccccc1Sc1ccc(O)cc1.Cl (centres undefined)	87.88
Cc1c(C)n(CC(O)CN2CCC(O)CC2)c2c(Cl)cccc12 (centres undefined)	43.5
COc1ncccc1CNCc1c(C(C)C)nn(C)c1Cl	51.46
Cc1cc(C)c2cc(CNCc3ccco3)c3nn(C)c(=O)n3c2c1	74.31
Fc1ccccc1C1(CNC2CCOC3(CCOCC3)C2)CCCC1 (centres undefined)	75.67
CN(C)c1cc(C(=O)NCCc2n[nH]c(=O)[nH]2)ccn1	-61.85
O=C(O)CCNC(=O)C1(c2cccc(Br)c2)CCOCC1	-140.1
COCCNc1nc(C2CCCC2)nc2c1CCNCC2	52.24
CCC(CNC(=O)c1cc(OC)ccc1Br)N1CCc2ccccc2C1 (centres undefined)	0.2059
Cc1noc(C)c1CSCc1csc(CS(C)(=O)=O)n1	-34.91
O=C(CN1CCOCC1)Nc1ncc(Br)cc1Br	-123.1
CSCC(=O)N(C)Cc1ccccc1	-13.25
COCC1c2c(cnn2C)CCN1C(=O)c1cccn1C.O=C(O)C(F)(F)F (centres undefined)	-111.1
c1cc(-c2cscn2)cc(N2CCC(NCCc3cccs3)CC2)c1	23.18
Cc1cccc(CN2CC[C@@H]3O[C@@H](C(=O)N4CCN(C)CC4)C[C@@H]32)c1	7.549
Cc1cc(CN(C)C(=O)C(c2ccccc2)N2CCSCC2)no1 (centres undefined)	-62.62
OC1(CN2CCOC(Cn3cncn3)C2)CCCCC1 (centres undefined)	-41.07
Cc1nn(Cn2ccc(C(=O)N3CCOCC3)n2)c(C)c1Cl	-94.44
COCCCNC(=O)Cn1c(-c2cccc(Cl)c2)nc(C)cc1=O	-51.33
Cc1ncc(CN2CCOCC2)c2cc(C(=O)c3ccc(Br)cc3)oc12.Cl	-6.646
COc1cccc(OC)c1-c1ccnc2cc(CC(=O)N(C)C)nn12	-114.9

Compound	Percent Effect [%]
Cc1ccc(CNCc2nccn2C)c(OC(C)(C)C)c1	8.3
Cc1nc(CC2CCN(C(=O)C(c3ccccc3C)N(C)C)CC2)no1 (centres undefined)	-27.12
CC(C)C(C(=O)N1CCCN(c2cccnn2)CC1)n1cncn1 (centres undefined)	-14.43
Cc1ccc(CNC[C@H]2Cn3cc(-c4ccccc4)nc3CO2)cc1	-116.4
COc1ccc(-c2nnsc2C(=O)N2CCOCC2)cc1	-93.54
Cc1cc(C)c2cc(CNCc3cccnc3)c3nn(C)c(=O)n3c2c1	28.22
Cc1cc(C)c2cc(CNC(C)C)c3nn(C)c(=O)n3c2c1	20.42
CC(C)CCN1C2(CCN(C(=O)C3(C)CC3)C2)c2ccccc2S1(=O)=O (centres undefined)	-11.02
CC(C)C(NC(=O)N1CCS(=O)(=O)CC1)c1ccccc1Cl (centres undefined)	-66.72
COc1c(CNC2CCN(C(=O)C(C)C)CC2)c(C(C)C)nn1C	-79.75
CN(Cc1cc2n(n1)CCNC2)Cc1n[nH]c2c1CCC2	-20.1
c1ccc(C2(NCC3CNc4ccnn4C3)CCC2)cc1 (centres undefined)	13.04
Cc1cc(S(=O)(=O)N2CCC(S(C)(=O)=O)C2)ccc1F (centres undefined)	-26.98
Cc1ncc(CN2CCCC2)c2cc(C(=O)c3ccc(Br)cc3)oc12.Cl	66.17
CCN1CCCC(O)(CN(C)Cc2ccc(C)o2)C1 (centres undefined)	18.1
O=C(C1CCC1)N1CC[C@@H]2CN(Cc3cccnc3)S(=O)(=O)[C@@H]2CC1	-57.62
Cc1c(C(=O)N(C)C)cccc1N(C)S(C)(=O)=O	-103.2
c1ccc2c(c1)nnn2CCCNC1CCOC2(CCOCC2)C1 (centres undefined)	-5.834
O=C(C1CNCCO1)N1CCCC(c2ccccc2)(c2ccccc2)C1 (centres undefined)	79.21
O=S(=O)(NC[C@H]1C[C@@H]2CCN1C[C@@H]2CN1CCOCC1)c1ccccc1	-72.09
CN(Cc1cc2n(n1)CCNC2)Cc1n[nH]c2c1CCCCC2	-6.476
CN1CCCCC1CCC(=O)NCCCn1ncc2ccccc21 (centres undefined)	-37.16
